Results filed as inconclusive are left out. A number with no mark means an inactive call. Calls of active or inactive are those of the source. Calls come from the whole dose curve; as a rule, active = well fitted activation curve with a large enough effect in the repeat runs; inconclusive = weak or mixed curves; inactive = flat fitted curve, though single readings scatter.
What follows are molecules tested against Nuclear receptor subfamily 1 group I member 2 (Homo sapiens) (UniProt O75469) (assay: Human pregnane X receptor (PXR) activation by small molecules, qHTS assay (AID 1346985; note: nearly all actives have a fitted effect of over 40% in size)). Conditions: DPX-2 HepG2 CYP3A4-luciferase, 24 h; series mostly up to 38.3 µM; activation: at the top concentration.
From the text: National Center for Advancing Translational Sciences [NCATS]
NIH Chemical Genomics Center [NCGC]
U.S. Environmental Protection Agency [EPA]
National Institutes of Environmental Health Sciences [NIEHS]
National Toxicology Program [NTP]
The Pregnane X receptor (PXR), a ligand activated nuclear receptor plays a critical role in the regulation of genes involved in drug metabolism and transporters. Activation of PXR may be involved in the unwanted adverse drug-drug interactions. […] Therefore, identification of compounds with the potential for PXR activation can be of importance in improving the efficacy of drugs with less toxicity and avoiding drug-drug interactions.
DPX-2 (Puracyp, Inc.) cell lines, used for screening against human PXR activation has HepG2 cells co-transfected with a PXR response element and a luciferase construct containing CYP3A4 promoter. Increase in luciferase activity can be used to identify the compounds that activate the PXR pathway.
DPX-2 cells were dispensed at 2,000 cells per well in 5uL of assay medium into white, solid-bottom 1536-well plates using a Multidrop Combi dispenser (Thermo Scientific). The assay plates were incubated at 37C for 5hr before transferring 23nL of test compounds dissolved in DMSO and positive control via Pintool station (Wako). The assay plates were incubated at 37C for 24hr. Then 5ul One-Glo assay reagent (Promega) was added to each plate by a Flying Reagent Dispenser (FRD, Aurora Discovery) and following 30 min incubation at room temperature, luciferase activity was quantified on a ViewLux plate reader (Perkin Elmer).
`CC(=O)Nc1ncc([N+](=O)[O-])s1` was tested, and the “activation” value was -7.59%. `CC(C)(CO)[C@@H](O)C(=O)NCCCO` was tested, and the “activation” value was 19.1%. `NS(=O)(=O)c1cc2c(cc1Cl)NC(C(Cl)Cl)NS2(=O)=O` (stereo unspecified) was tested, and the “activation” value was 14.3% [at 17.1 µM]. For `F[Si-2](F)(F)(F)(F)F`, the “activation” value was -3.48%. For `Nc1ccc(S(=O)(=O)NC(=O)c2ccccc2)cc1`, the “activation” value was 10.4% [at 17.1 µM]. In the case of `NS(=O)(=O)c1ccc(Cl)c(S(N)(=O)=O)c1`, the “activation” value is reported as 2.94%. In the case of `O=C(Nc1cccc(C2=NCCN2)c1)Nc1cccc(C2=NCCN2)c1`, the “activation” value is reported as -0.736%. With `COc1cc2c3cc1Oc1cc(ccc1O)C[C@@H]1c4c(cc(OC)c(O)c4Oc4ccc(cc4)C[C@@H]3N(C)CC2)CC[N+]1(C)C` the “activation” value was 4.44%. For `O=c1[nH]c(=O)c2[nH]c(=O)[nH]c2[nH]1`, the “activation” value was -1.14%. For `CN[C@@H]1[C@H](O)[C@H](NC)[C@H]2O[C@@]3(O)C(=O)C[C@@H](C)O[C@H]3O[C@@H]2[C@H]1O`, the “activation” value was 1.04% [at 17.1 µM]. With `O=c1cc(O)c(Cl)c[nH]1` the “activation” value was -1.27%. In the case of `CNCc1ccccc1`, the “activation” value is reported as 1.69%. With `O=C(O)/C=C/c1ccccc1` the “activation” value was 0.681%. For `NS(=O)(=O)c1cc2c(cc1Cl)NC(CC1CCCC1)NS2(=O)=O` (stereo unspecified), the “activation” value was -7.39% [at 17.1 µM]. In the case of `CC(=O)N(CC(O)CO)c1c(I)c(C(=O)NCC(O)CO)c(I)c(C(=O)NCC(O)CO)c1I` (stereo unspecified), the “activation” value is reported as 4.37%. For `Cc1cccc(Nc2ccncc2S(=O)(=O)NC(=O)NC(C)C)c1`, the “activation” value was 26.9% [at 17.1 µM]. With `Cc1oc(=O)oc1CN1CCN(c2cc3c(cc2F)c(=O)c(C(=O)O)c2n3C(C)S2)CC1` (stereo unspecified) the “activation” value was 2.14%. With `NC(=O)NC(=O)Cc1ccccc1` the “activation” value was 0.572%. With `NC(=O)C1(N2CCCCC2)CCN(CCCC(=O)c2ccc(F)cc2)CC1` the “activation” value was 8.56%. For `Nc1ccc(/C=C/c2ccc(N)cc2S(=O)(=O)O)c(S(=O)(=O)O)c1`, the “activation” value was -5.52%. With `Cn1c(=O)c2c(ncn2CC2OCCO2)n(C)c1=O` the “activation” value was -5.32%. For `O=C(/C=C/c1ccccc1)NCCO`, the “activation” value was 3.69%. For `COc1ccc(/C=N/NC(=O)c2ccncc2)cc1OC`, the “activation” value was -6.05%. With `CCC1Nc2cc(Cl)c(S(N)(=O)=O)cc2S(=O)(=O)N1` (stereo unspecified) the “activation” value was 16.6%. For `NCCc1ccn[nH]1`, the “activation” value was -5.25% [at 17.1 µM]. In the case of `CCNC(=O)/C=C/c1cccc(Br)c1`, the “activation” value is reported as 23.9%. For `COc1cc2c(Nc3ccc(Br)cc3F)ncnc2cc1OCC1CCN(C)CC1`, the Potency was 14.1 µM (active). For `Nc1ccc(S(=O)(=O)Nc2ccccn2)cc1`, the “activation” value was -7.65% [at 17.1 µM]. In the case of `Cc1c(C(C)C)c(=O)n(-c2ccccc2)n1C`, the “activation” value is reported as 23%. `O=c1[nH]c(=O)c2ccccc2o1` was tested, and the “activation” value was -0.342%. In the case of `O=C(Oc1ccccc1C(=O)O)c1ccccc1O`, the “activation” value is reported as -13.6%.
% is set by controls: 0 for no effect and ±100 for the full control effect; potency is the fitted concentration of half-maximal effect.
